# Results published in PubChem BioAssay AID1159580 (chemical genetic matrix, 2015).
# Among all 5,500 compounds or so, about 2,000 (36%) were called active. Inconclusive results (about 18%) are left out. The list shows a part of the results. Unmarked numbers belong to inactive results. Rule as the data show it: active = normalized growth mostly below about 0.91 (no sharp cut-off); inconclusive = no clear call, values can overlap the other calls; inactive = mostly above about 0.92.
# Assay: chemical genetic growth profiling, strain panel (AID 1159580);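 also: tested at 20 µM; growth read once vehicle control cultures reached saturation at 30 °C; 1 = growth at the plate median or of vehicle wells; lower values mean less growth of the strain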
# Conditions: growth OD
smiles,measurement,setting,value
CC1(C)C2CC[C@]3(C)C(C(=O)C=C4[C@H]5C[C@@](C)(C(=O)O)CC[C@]5(C)CC[C@]43C)[C@@]2(C)CC[C@@H]1O (some centres not stated),normalized growth,"S. cerevisiae deletion strains, locus YJR075W, strain HOC1, active compounds read low",1.05
same,normalized growth,"S. cerevisiae deletion strains, locus YKL009W, strain mrt4, active compounds read low",0.921
same,normalized growth,"S. cerevisiae deletion strains, locus YKL068W, active compounds read low",1.02
same,normalized growth,"S. cerevisiae deletion strains, locus YKL085W, strain MDH1 (second series), active compounds read low",1.02
same,normalized growth,"S. cerevisiae deletion strains, locus YKL085W, strain MDH1, active compounds read low",1.02
same,normalized growth,"S. cerevisiae deletion strains, locus YKL160W, strain elf1, active compounds read low",0.95
same,normalized growth,"S. cerevisiae deletion strains, locus YKL190W, strain CNB1, active compounds read low",1.04
same,normalized growth,"S. cerevisiae deletion strains, locus YKR001C, strain vps1, active compounds read low",0.996
same,normalized growth,"S. cerevisiae deletion strains, locus YKR026C, strain gcn3, active compounds read low",1.03
same,normalized growth,"S. cerevisiae deletion strains, locus YKR091W, strain srl3, active compounds read low",1.01
same,normalized growth,"S. cerevisiae deletion strains, locus YLL001W, strain dnm1, active compounds read low",0.867 (active)
same,normalized growth,"S. cerevisiae deletion strains, locus YLL026W, active compounds read low",0.979
same,normalized growth,"S. cerevisiae deletion strains, locus YLL041C, strain sdh2, active compounds read low",1.01
same,normalized growth,"S. cerevisiae deletion strains, locus YLR027C, strain aat2, active compounds read low",0.899 (active)
same,normalized growth,"S. cerevisiae deletion strains, locus YLR039C, strain RIC1, active compounds read low",1.1
same,normalized growth,"S. cerevisiae deletion strains, locus YLR058C, strain SHM2, active compounds read low",1.03
same,normalized growth,"S. cerevisiae deletion strains, locus YLR102C, strain apc9, active compounds read low",1.01
same,normalized growth,"S. cerevisiae deletion strains, locus YLR113W, strain HOG1, active compounds read low",1.01
same,normalized growth,"S. cerevisiae deletion strains, locus YLR221C, strain rsa3, active compounds read low",0.917
same,normalized growth,"S. cerevisiae deletion strains, locus YLR258W, strain gsy2, active compounds read low",0.953
same,normalized growth,"S. cerevisiae deletion strains, locus YLR262C, strain YPT6 (second series), active compounds read low",0.702 (active)
same,normalized growth,"S. cerevisiae deletion strains, locus YLR262C, strain YPT6, active compounds read low",1.04
same,normalized growth,"S. cerevisiae deletion strains, locus YLR268W, strain sec22, active compounds read low",0.944
same,normalized growth,"S. cerevisiae deletion strains, locus YLR320W, strain mms22, active compounds read low",0.871 (active)
same,normalized growth,"S. cerevisiae deletion strains, locus YLR330W, strain CHS5, active compounds read low",1.04
same,normalized growth,"S. cerevisiae deletion strains, locus YLR342W, strain FKS1 (second series), active compounds read low",1.03
same,normalized growth,"S. cerevisiae deletion strains, locus YLR342W, strain FKS1, active compounds read low",1.01
same,normalized growth,"S. cerevisiae deletion strains, locus YLR357W, strain rsc2, active compounds read low",1.05
same,normalized growth,"S. cerevisiae deletion strains, locus YLR370C, strain arc18, active compounds read low",1.01
same,normalized growth,"S. cerevisiae deletion strains, locus YLR371W, strain rom2, active compounds read low",1
same,normalized growth,"S. cerevisiae deletion strains, locus YLR384C, strain iki3, active compounds read low",1.02
same,normalized growth,"S. cerevisiae deletion strains, locus YLR418C, strain cdc73, active compounds read low",1.03
same,normalized growth,"S. cerevisiae deletion strains, locus YML016C, strain PPZ1, active compounds read low",1.05
same,normalized growth,"S. cerevisiae deletion strains, locus YML032C, strain rad52, active compounds read low",0.991
same,normalized growth,"S. cerevisiae deletion strains, locus YML120C, strain ndi1, active compounds read low",0.993
same,normalized growth,"S. cerevisiae deletion strains, locus YML124C, strain tub3, active compounds read low",1.02
same,normalized growth,"S. cerevisiae deletion strains, locus YMR058W, strain fet3, active compounds read low",0.984
same,normalized growth,"S. cerevisiae deletion strains, locus YMR078C, strain ctf18, active compounds read low",1.01
same,normalized growth,"S. cerevisiae deletion strains, locus YMR125W, strain sto1, active compounds read low",1.02
same,normalized growth,"S. cerevisiae deletion strains, locus YMR129W, active compounds read low",1.01
same,normalized growth,"S. cerevisiae deletion strains, locus YMR205C, strain PFK2, active compounds read low",0.843 (active)
same,normalized growth,"S. cerevisiae deletion strains, locus YMR223W, strain ubp8, active compounds read low",0.994
same,normalized growth,"S. cerevisiae deletion strains, locus YMR231W, strain pep5, active compounds read low",0.984
same,normalized growth,"S. cerevisiae deletion strains, locus YMR263W, strain SAP30, active compounds read low",1.03
same,normalized growth,"S. cerevisiae deletion strains, locus YMR307W, strain GAS1, active compounds read low",1.02
same,normalized growth,"S. cerevisiae deletion strains, locus YNL067W, strain RPL9B, active compounds read low",0.98
same,normalized growth,"S. cerevisiae deletion strains, locus YNL071W, strain lat1, active compounds read low",0.603 (active)
same,normalized growth,"S. cerevisiae deletion strains, locus YNL128W, strain TEP1, active compounds read low",1.04
same,normalized growth,"S. cerevisiae deletion strains, locus YNL153C, strain GIM3, active compounds read low",0.982
same,normalized growth,"S. cerevisiae deletion strains, locus YNL183C, strain NPR1, active compounds read low",0.946
same,normalized growth,"S. cerevisiae deletion strains, locus YNL209W, strain ssb2, active compounds read low",0.971
same,normalized growth,"S. cerevisiae deletion strains, locus YNL233W, strain BNI4, active compounds read low",1.03
same,normalized growth,"S. cerevisiae deletion strains, locus YNL248C, strain rpa49, active compounds read low",0.926
same,normalized growth,"S. cerevisiae deletion strains, locus YNL250W, strain rad50, active compounds read low",1.01
same,normalized growth,"S. cerevisiae deletion strains, locus YNL271C, strain bni1, active compounds read low",1.01
same,normalized growth,"S. cerevisiae deletion strains, locus YNL298W, strain CLA4, active compounds read low",0.965
same,normalized growth,"S. cerevisiae deletion strains, locus YNL307C, strain MCK1, active compounds read low",1.02
same,normalized growth,"S. cerevisiae deletion strains, locus YNL322C, strain KRE1 (second series), active compounds read low",1.01
same,normalized growth,"S. cerevisiae deletion strains, locus YNL322C, strain KRE1, active compounds read low",1.05
same,normalized growth,"S. cerevisiae deletion strains, locus YNR049C, strain mso1, active compounds read low",1.01
same,normalized growth,"S. cerevisiae deletion strains, locus YNR052C, strain pop2, active compounds read low",0.999
same,normalized growth,"S. cerevisiae deletion strains, locus YOL006C, strain TOP1, active compounds read low",1.09
same,normalized growth,"S. cerevisiae deletion strains, locus YOL012C, strain htz1",1.33
same,normalized growth,"S. cerevisiae deletion strains, locus YOL147C, strain pex11, active compounds read low",1.02
same,normalized growth,"S. cerevisiae deletion strains, locus YOR001W, strain rrp6, active compounds read low",1.01
same,normalized growth,"S. cerevisiae deletion strains, locus YOR061W, strain CKA2, active compounds read low",1.04
same,normalized growth,"S. cerevisiae deletion strains, locus YOR069W, strain VPS5, active compounds read low",1.04
same,normalized growth,"S. cerevisiae deletion strains, locus YOR070C, strain gyp1, active compounds read low",0.905 (active)
same,normalized growth,"S. cerevisiae deletion strains, locus YOR080W, strain dia2, active compounds read low",1.02
same,normalized growth,"S. cerevisiae deletion strains, locus YOR083W, strain WHI5, active compounds read low",0.915
same,normalized growth,"S. cerevisiae deletion strains, locus YOR106W, strain vam3, active compounds read low",0.76 (active)
same,normalized growth,"S. cerevisiae deletion strains, locus YOR136W, strain idh2, active compounds read low",1.01
same,normalized growth,"S. cerevisiae deletion strains, locus YOR144C, strain elg1, active compounds read low",1.02
same,normalized growth,"S. cerevisiae deletion strains, locus YOR184W, strain ser1, active compounds read low",0.898
same,normalized growth,"S. cerevisiae deletion strains, locus YOR231W, strain MKK1, active compounds read low",1
same,normalized growth,"S. cerevisiae deletion strains, locus YOR265W, strain rbl2, active compounds read low",0.995
same,normalized growth,"S. cerevisiae deletion strains, locus YOR270C, strain vph1, active compounds read low",0.638 (active)
same,normalized growth,"S. cerevisiae deletion strains, locus YOR290C, strain snf2, active compounds read low",0.944
same,normalized growth,"S. cerevisiae deletion strains, locus YOR316C, strain cot1, active compounds read low",1.01
same,normalized growth,"S. cerevisiae deletion strains, locus YPL051W, strain arl3, active compounds read low",0.892 (active)
same,normalized growth,"S. cerevisiae deletion strains, locus YPL055C, strain LGE1, active compounds read low",1.05
same,normalized growth,"S. cerevisiae deletion strains, locus YPL078C, strain atp4, active compounds read low",0.869 (active)
same,normalized growth,"S. cerevisiae deletion strains, locus YPL106C, strain sse1, active compounds read low",1.17 [resistant] (active)
same,normalized growth,"S. cerevisiae deletion strains, locus YPL240C, strain hsp82, active compounds read low",0.97
same,normalized growth,"S. cerevisiae deletion strains, locus YPL241C, strain CIN2, active compounds read low",1.05
same,normalized growth,"S. cerevisiae deletion strains, locus YPL256C, strain CLN2, active compounds read low",1.03
same,normalized growth,"S. cerevisiae deletion strains, locus YPR119W, strain clb2, active compounds read low",1.02
same,normalized growth,"S. cerevisiae deletion strains, locus YPR141C, strain kar3, active compounds read low",1.02
same,normalized growth,"S. cerevisiae deletion strains, locus YPR163C, strain tif3, active compounds read low",1.02
same,normalized growth,"S. cerevisiae deletion strains, locus YPR167C, strain met16, active compounds read low",1.02
same,normalized growth,"S. cerevisiae deletion strains, strain wtn01, active compounds read low",0.976
same,normalized growth,"S. cerevisiae strains, strain wild type, active compounds read low",1.02
